# NPC1 prom act: qHTS Assay for NPC1 Promoter Activators | Potency, µM (series often up to 9.22 µM), usual class: activators | AID 485313, 2010 | 320,000 tested, 2.4% active | Huh7 NPC1 promoter luciferase reporter, 24 h; also: nearly all actives have a fitted effect of over 60% in size
#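 Luminescence read-out of NPC1 promoter-driven luciferase in stably transfected Huh7 cells; compounds delivered in DMSO and left 24 h at 37C, 5% CO2, qHTS titration format.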
# SMN2 splice up: qHTS Assay for Enhancers of SMN2 Splice Variant Expression; HEK293 SMN2-luciferase splicing reporter, luminescence, 30-36 h; Potency, µM (series often up to 46.1 µM), most hits filed as activators; 210,000 tested, 2.8% active; also: nearly all actives have a fitted effect of over 55% in size
#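 HEK293 cells carry an SMN2 minigene-luciferase reporter in which exon 7 inclusion puts luciferase in frame. Cells were seeded at 2000 cells/well, attached for 10-12 hours, then exposed to compounds for 30-36 hours at 37C before ONE-Glo luminescence.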
# Rab9 promoter act: qHTS Assay for Rab9 Promoter Activators | 320,000 tested, 2.8% active | Huh7 Rab9 promoter-luciferase reporter, luminescence, 24 h | Potency, µM (series often up to 9.22 µM), hits mostly activators; also: nearly all actives have a fitted effect of over 60% in size
#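 Using Huh7 cells stably transfected with Rab9 promoter–luciferase, compounds were incubated 24 h at 37 °C, 5% CO2; luciferase luminescence was read 10 min after reagent addition.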
# KinaseGlo FLuc: Counterscreen for Luciferase (Kinase-Glo TM) Inhibition | Potency, µM (highest dose often 38.3 µM), usual class: inhibitors | Luciferin 4-monooxygenase (Photuris pensylvanica), Q27757 | 200,000 tested, 0.28% active | Kinase-Glo luciferase, ATP luminescence, 8 min; also: nearly all actives have a fitted effect of over 60% in size
#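 Luminescence was the read-out, taken after 8-minute incubation at ambient temperature. Luciferase turned over luciferin with 10 uM ATP in imidazole pH 7.2 buffer containing KCl, MgCl2, Tween 20 and BSA.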
# FLuc counter: qHTS profiling assay for firefly luciferase inhibitor/activator using purifed enzyme and Km concentrations of substrates (counterscreen for miR-21 project). Luciferin 4-monooxygenase (Photinus pyralis), P08659. purified FLuc, Km substrates, luminescence inhibition. Potency, µM (doses to about 57.5 µM), usual class: inhibitors. 360,000 tested, 6.9% active. AID 588342, 2011; also: nearly all actives have a fitted effect of over 55% in size
# Target sequence (P08659 whole entry, looked up): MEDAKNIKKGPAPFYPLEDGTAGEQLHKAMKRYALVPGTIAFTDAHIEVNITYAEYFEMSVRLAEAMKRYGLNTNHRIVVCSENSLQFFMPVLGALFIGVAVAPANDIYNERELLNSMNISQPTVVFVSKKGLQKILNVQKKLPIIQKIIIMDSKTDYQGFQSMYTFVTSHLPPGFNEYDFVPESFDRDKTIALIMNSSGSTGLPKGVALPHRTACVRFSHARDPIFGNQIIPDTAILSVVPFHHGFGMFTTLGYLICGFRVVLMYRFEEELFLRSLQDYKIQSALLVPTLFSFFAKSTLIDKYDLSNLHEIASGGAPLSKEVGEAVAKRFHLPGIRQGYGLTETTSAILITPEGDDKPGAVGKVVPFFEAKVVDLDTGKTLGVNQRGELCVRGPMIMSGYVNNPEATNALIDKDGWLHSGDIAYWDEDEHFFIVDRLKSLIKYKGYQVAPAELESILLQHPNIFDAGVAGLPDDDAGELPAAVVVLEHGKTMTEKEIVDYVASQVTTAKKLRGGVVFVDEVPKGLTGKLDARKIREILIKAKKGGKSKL
#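 Purified P. pyralis luciferase (10nM final) with 10uM D-luciferin and 10uM ATP (Km levels) in 50mM Tris acetate pH 7.5, 10mM Mg acetate, 0.01% Tween-20, 0.05% BSA; qHTS 6-point titration, ~60 µM downward; luminescence read.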
# ELG1 genotox: qHTS screen for small molecules that induce genotoxicity in human embryonic kidney (HEK293T) cells expressing luciferase-tagged ELG1; HEK293T ELG1-luciferase reporter, luminescence, 16 h; Potency, µM (highest dose often 46 µM), most hits filed as activators; 330,000 tested, 1.3% active; also: nearly all actives have a fitted effect of over 60% in size
#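 16 hr compound incubation (37 °C, 5% CO2) of HEK293T cells carrying luciferase-tagged ELG1; luciferase then measured by ONE-Glo luminescence after 30 min at RT.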
# Hits are given with their value; – = inactive; ? = inconclusive; · = no result shown; [ ] = dose if it differs, or a comment. The list is not random: actives were taken first. Their share in the collection is about 7.4%. Calls follow the shape of the dose curve; as a rule, active = well fitted curve in the direction sought with a large enough effect; inconclusive = small, poorly fitted or top-dose-only effect, or another doubt; inactive = no such curve, though single readings can be large; an effect the other way counts as inactive or inconclusive.
SMILES,NPC1 prom act,SMN2 splice up,Rab9 promoter act,KinaseGlo FLuc,FLuc counter,ELG1 genotox
COc1ccc2c(c1)O[C@H](c1ccc3c(c1)OCO3)[C@@H](O)C2=O,–,13µM,–,–,?,–
CNc1nc(-c2ccc(Cl)cc2)cs1,2.8µM,–,2.8µM,–,6.7µM,?
Nc1ccccc1SCc1csc(-c2ccc(Cl)cc2)n1,?,–[9.22 µM],?,–[7.66 µM],13.5µM,–
CCCc1cc(C(=O)Nc2cccc(Cl)c2)no1,–,–,–,–,1.9µM,15µM
CCCCOC(=O)Nc1nnc(CC)s1,–,–,?,–,?,15µM
O=C(Nc1nc(-c2cccc(Br)c2)cs1)Oc1ccccc1,–,–,–,–,–,–
CCOCC(=O)Nc1nnc(C2CCCCC2)s1,?,13µM,?,–,?,?
S=C(c1ccc(-c2ccc(Cl)c(Cl)c2)o1)N1CCOCC1,2.2µM,11µM,1.8µM,–,2.7µM,6.5µM
O=C(Nc1cccc(Cl)c1)C1COc2ccccc2O1 (stereo not given),–,·,–,·,?,–
CC[C@H](C)[C@@H](NC(=O)O[C@@H]1Cc2cc(OC)ccc2O[C@H]1c1cccc(OC)c1)C(=O)OC,·,–,·,–,·,·
Cc1csc(NC(=O)c2cc3c(s2)CCC3)n1,0.63µM,0.79µM,?,?,0.85µM,?
COc1cccc(NC(=O)C2CCCN(S(=O)(=O)c3ccc4[nH]c(=O)ccc4c3)C2)c1 (stereo not given),·,·,·,·,–,·
CCc1ccc(NC(=O)CSC2=Nc3ccccc3C3=NC(CCC(=O)NCc4ccccc4OC)C(=O)N23)cc1 (stereo not given),·,·,·,·,–,·
Fc1ccccc1/C=C/c1ccc2ccccc2n1,4µM,0.89µM,2.2µM,?,0.15µM,0.33µM
O=C(NN=C1CCN(Cc2ccccc2)CC1)c1cc2ccccc2cc1O,–,–,–,–,?,–
CCCCOc1ccc(OC(=O)c2sc3ncn(Cc4cccc(F)c4)c(=O)c3c2C)cc1,·,·,·,·,–,·
O=C(Nc1ccc(F)cc1)/C(Cl)=C/c1ccccc1,4µM,14µM,2.5µM,–,1.2µM,?
CC(=O)c1cccc(Nc2nc(-c3sc(N)nc3C)cs2)c1,–,·,–,·,17µM,–
COc1ccc(CNc2nc(NCc3ccc(OC)c(OC)c3)n(C(=O)c3cccs3)n2)cc1OC,–,–,–,–,10.7µM,–
CCn1cc(C(=O)O)c(=O)c2cc(F)c(N3CCNC(C)C3)c(F)c21 (stereo not given),–,–,–,–,·,·
COCC(=O)N1CCC2(CC1)CN(c1ccc(-c3ccccc3)cc1)C2,·,–,·,–,·,·
COc1ccccc1OCC(=O)NCCC1=CCCCC1,–,–,–,–,–,–
CCOc1ccc(/C=N/NC(=O)c2ccc(Cn3cc(Br)cn3)o2)cc1,–,–,–,–,6.7µM,–
CC(CN1CCCC1)OC(=O)c1ccc(Cl)cc1Cl (stereo not given),–,·,–,·,?,–
O=C1CC(c2ccccc2)Cc2[nH]c(=O)c(C(=O)Nc3ccc(OC(F)(F)F)cc3)cc21 (stereo not given),·,–,·,·,–,·
COc1ccc(N2CC(NC(=O)c3cc4ccccc4o3)CC2=O)cc1OC (stereo not given),·,·,·,·,–,·
COc1ccc2cc(CNc3ccccc3)c(=O)n(CC(=O)Nc3ccc(C)cc3C)c2c1,·,·,·,·,–,·
C=CCCCCCCCCCCCC(O)CC(O)CO (stereo not given) (tested in a mixture with another compound),·,–,·,–,·,·
Nn1cc(Br)c(=O)[nH]c1=O,·,–,·,·,·,·
O=C(CSc1nnc(NC(=O)c2ccc(F)cc2)s1)NC1CC1,2.5µM,·,?,·,5.4µM,?

# From PubChem BioAssay
